The list is not random: actives were taken first. Their share in the collection is about 7.2%.
HEK293 cAMP ctrl: parental HEK293 cAMP activation (counter-screen). parental HEK293 CNG cAMP sensor, membrane potential fluorescence. Potency, µM (titrated, usually from 57.1 µM), for inactives: at the highest dose activation, usual class: activators. actives 2.5% (n = 73,000). AID 938; also: % of control where 0% means no effect; nearly all actives have a fitted effect of over 55% in size
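Counterscreen for endogenous-receptor signalling: CNG-channel HEK 293 cells report cAMP rise by membrane depolarization. After 60 min dye equilibration with 100 uM RO 20-1724, compounds incubated 30 min before bottom-read fluorescence at 590 nm.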
ERK AVP block: inhibitors of vasopressin-stimulated ERK signaling pathway; HEK293-V1b, vasopressin-stimulated pERK AlphaScreen; Potency, µM (doses to about 57.5 µM), inactives show top-dose activity, negative = inhibition, usual class: inhibitors; actives 0.99% (n = 72,000); AID 995; also: % is scaled to controls: 0 for no effect and ±100 for the full control effect; nearly all actives have a fitted effect of over 55% in size
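Phosphorylated ERK1/2 detected via AlphaScreen bead proximity in lysates of V1b-expressing HEK293 cells given 25 nM vasopressin for 5 min after 30 min compound exposure (37 °C). AC50 from Hill equation; basal DMSO 0%, vasopressin 100%.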
FLuc inh: firefly luciferase inhibition. purified firefly luciferase, luminescence, 8 min. Potency, µM (series often up to 57.1 µM), without a hit: at the top dose activity change, negative = inhibition, most hits filed as inhibitors. actives 2.2% (n = 72,000). AID 411; also: % is scaled to controls: 0 for no effect and ±100 for the full control effect; nearly all actives have a fitted effect of over 40% in size
Target sequence (P08659 whole entry, looked up): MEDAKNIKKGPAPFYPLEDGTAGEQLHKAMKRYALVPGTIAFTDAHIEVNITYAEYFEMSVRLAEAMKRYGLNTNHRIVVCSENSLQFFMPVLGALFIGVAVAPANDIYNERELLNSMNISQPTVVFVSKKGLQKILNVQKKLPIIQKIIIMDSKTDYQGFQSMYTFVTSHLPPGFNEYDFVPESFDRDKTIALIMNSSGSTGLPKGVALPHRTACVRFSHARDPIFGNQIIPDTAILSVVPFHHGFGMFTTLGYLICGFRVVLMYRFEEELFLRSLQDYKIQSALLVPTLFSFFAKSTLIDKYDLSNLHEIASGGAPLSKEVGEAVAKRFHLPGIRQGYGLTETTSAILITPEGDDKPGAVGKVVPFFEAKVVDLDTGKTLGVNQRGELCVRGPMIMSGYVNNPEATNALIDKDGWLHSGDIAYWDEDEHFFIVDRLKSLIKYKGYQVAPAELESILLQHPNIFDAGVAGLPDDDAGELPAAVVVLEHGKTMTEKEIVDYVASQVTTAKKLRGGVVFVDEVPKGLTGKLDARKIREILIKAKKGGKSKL
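Here, luciferase activity is measured as luminescence following an 8 min room-temperature reaction at 10 uM ATP, pH 7.2. Every library sample is titrated.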
TSHR ag: TSH receptor (human) agonism. P16473. HEK293-CNG-TSHR cells (CNG channel as cAMP sensor), membrane potential dye, cAMP. Potency, µM (series often up to 57.1 µM), for the others: at the highest dose activation, usual class: activators. actives 0.48% (n = 73,000); active = well fitted activation curve with a large enough effect in the main read-out, with a control signal flat, not every such curve was filed as active; inconclusive = small, poorly fitted or top-dose-only effect, or a change in a side signal; inactive = no such curve, though single readings can be large or run the other way; % of control where 0% means no effect;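 also: the control signal comes from parental cells without the receptor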
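HEK 293 cells stably expressing TSHR and a modified CNG channel, with CNG-only parental cells as counterscreen, were preloaded 60 min at room temperature with membrane potential dye containing 100 uM RO 20-1724. Compound exposure was 30 min, and depolarization was read as fluorescence at 590 nm.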
Tau fil binding: binds recombinant human tau filaments | P10636 | recombinant tau filaments, thioflavin S fluorescence, 15 h; filaments grown with octadecylsulfate alongside compound | Potency, µM (top dose mostly 57.1 µM), for the others: at the highest dose activity change, negative = inhibition | actives 2% (n = 71,000) | AID 596;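 also: % is scaled to controls: 0 for no effect and ±100 for the full control effect; actives lower thioflavin S fluorescence by blocking filaments or displacing dye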
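Tau 2 uM in ThS buffer dispensed; compound added; 60 uM ODS added (finals 1 uM tau, 30 uM ODS); 15 h 37 C; fluor ex450/em510.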
PK Bst: pyruvate kinase (B. stearothermophilus) modulation; purified pyruvate kinase, luminescence ATP production; ribose 5-phosphate activator present at AC10; actives 1.2% (n = 51,000); AID 361; Potency, µM; in the data active = potency below about 11 µM; inconclusive = mostly about 12 µM to 25 µM;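 the screen sought inhibitors and activators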;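 also: scaled between full activation by ribose 5 phosphate and full inhibition by luteolin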
Active calls of the source: *; i = inactive; u = inconclusive; x = no result shown; [ ] = remark or other dose. Unless noted, calls follow the shape of the dose curve; as a rule, active = well fitted curve in the direction sought with a large enough effect; inconclusive = small, poorly fitted or top-dose-only effect, or another doubt; inactive = no such curve, though single readings can be large; an effect the other way counts as inactive or inconclusive. Potency is read from the fitted curve at half-maximal effect.

SMILES | HEK293 cAMP ctrl | ERK AVP block | FLuc inh | TSHR ag | Tau fil binding | PK Bst
Cn1cc(C(=O)c2ccc(Cl)cc2)cc1-c1nc2ccccc2n1C | 32µM* | 32µM* | 4% | u | -17% | >57
COc1ccc(OC)c(C(c2nnnn2C2CCCC2)N2CCN(c3ccc(F)cc3)CC2)c1 (stereo not given) | u | -11% | 5% | u | -1% | >57
CCOC(=O)CNc1ncnc2nc[nH]c12 | u | x | 10µM* | u | 7% | x
Cc1noc(C)c1-c1cncnc1Nc1ccccc1 | 19% | u | 1%[2.29 µM] | 3% | -8% | x
CSc1nc2[nH]c3c(c2c2ncnn12)CCCC3 | x | x | -4%[25.5 µM] | x | x | 0.42*
COc1ccc2nc(SCc3nc(N)nc(Nc4ccccc4)n3)[nH]c2c1 | -3% | u | 13µM* | 5% | -4% | x
Cc1ccc(-c2nnn(CC(=O)N(c3ccc(F)cc3)C(C(=O)NC3CCCC3)c3ccco3)n2)o1 (stereo not given) | 22% | 6% | 1% | 1% | -13% | >57
Cc1ccc2c(Cl)cc(Cl)c(OCC(=O)NC(=O)NCc3ccco3)c2n1 | 21% | 4% | -32% | 10% | 34% | 3.1*
CC(C)C[C@@H](CC(=O)N[C@@H](CCC(=O)O)CC(=O)O)NC(=O)[C@@H]1CCCC[C@H]1NC(=O)C[C@H](CCCN)NC(=O)C[C@H](Cc1ccccc1)NC(=O)[C@@H]1CCCC[C@H]1N | 10% | x | x | 4% | -3% | x
CCCC(=O)Nc1ccc2oc(-c3cccnc3)nc2c1 | -1% | -8% | -14% | 1% | -7% | x
NC[C@H]1O[C@@H](n2cnc3c(=O)[nH]c(N)nc32)[C@@H](O)[C@@H]1O | 0%[11.4 µM] | -13%[11.5 µM] | 1%[11.4 µM] | 5%[11.4 µM] | 1%[11.4 µM] | x
Nc1c(C(=O)Nc2ccc3c(c2)OCCO3)nnn1CCc1ccccc1 | 1% | -25% | 16µM* | -7% | -11% | x
CCCC(=O)Nc1nc2ccc(OCC)cc2s1 | -4% | x | 13µM* | -9% | -10% | x
COC(=O)c1sc(NC(=O)c2cc3c(s2)CCCC3)nc1C | 6% | 8% | 2% | 6% | -4% | >57
COc1ccc(-c2nc(CSCC(=O)NCc3ccc4c(c3)OCO4)c(C)o2)cc1OC | 14% | 32µM* | 1% | 8% | -11% | x
CCCC(=O)Nc1cccc(-c2nc3cc(C)c(C)cc3o2)c1 | 4%[11.4 µM] | -16% | 7.9µM* | 6%[11.4 µM] | i[11.4 µM] | x
Cc1ccc(-c2nc3cc(NC(=O)C(C)C)ccc3o2)cc1 | u | 28% | 5µM* | u | 141% | x
CCn1c(=N)n(CC(O)COc2cccc(C)c2)c2ccccc21 (stereo not given) | u | 11% | 0% | u | -10% | >57
CCN(CC)c1ccc(NC(=O)c2ccccc2F)cc1 | 19% | -25% | 16µM* | 9% | u | i
O=C(O)c1cc(-c2cccs2)nc2cc3c(cc12)OCCO3 | 1% | x | 16µM* | -3% | -9% | x
FC(F)(F)c1ccccc1-c1ccc2ncnc(NCc3cccnc3)c2c1 | u | -23% | 2%[2.29 µM] | u | 5% | x
COc1ccc(NC(=O)C2CCN(S(=O)(=O)c3cccc4cccnc34)CC2)cc1OC | -6% | u | 3% | 8% | -3% | x
CC1CN(C(=O)c2cccs2)CCN1C(=O)c1cccs1 (stereo not given) | 32µM* | 3% | 3% | u | 232% | >57
